The supplement of paper PMC12350171
Counter-ions that a name gives are not always drawn. Values without a mark were called inactive.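 How the source made its calls: active = normalised median growth AUC below 0.1 of DMSO control; inactive = AUC 0.1 or higher.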

Assays:
Test in all cases: growth AUC normalised to DMSO control (median) (fraction of control); higher = less growth inhibition, active = hit call of the paper
Settings in all cases: 20 µM
P. vulgatus RND KO = system: P. vulgatus RND KO
Summary of the method: (§1)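 For normalised area under the curve, growth curves were truncated at entry into stationary phase, integrated by the trapezoidal rule and divided against vehicle wells on the same plate. The curves came from strains passaged twice overnight without oxygen and then grown in mGAM in 96-well plates at a starting OD578 of 0.01. Each well held an approved-drug library compound at 20 μM with 1% DMSO, and OD578 was read hourly for 24 h in an anaerobic incubator. Values are medians of three biological replicates.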

P. vulgatus WT = system: P. vulgatus WT
Summary of the method: as §1

[1] = system: S. enterica typhimurium WT
Summary of the method: as §1

[2] = system: S. enterica typhimurium tolC KO
Summary of the method: as §1
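Further: active when median AUC fell below 0.1.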

Structure (SMILES)	growth AUC normalised to DMSO control (P. vulgatus RND KO)	growth AUC normalised to DMSO control (P. vulgatus WT)	growth AUC normalised to DMSO control [1]	growth AUC normalised to DMSO control [2]
CC1(C)S[C@@H]2[C@H](NC(=O)C(c3ccccc3)S(=O)(=O)O)C(=O)N2[C@H]1C(=O)O (stereo partly specified) [Sulbenicillin sodium salt]	0.00728 (active)	0.00538 (active)	0.116	0.00823 (active)
C=C1CC[C@H](O)C/C1=C/C=C1\CCC[C@]2(C)[C@@H]([C@H](C)CCCC(C)C)CC[C@@H]12 [Cholecalciferol]	1.05	1.07	0.999	0.982
O=C(CCCl)NCc1ccccc1 [Beclamide]	0.972	0.966	1.01	0.974
COc1cccc2c1C(=O)c1c(O)c3c(c(O)c1C2=O)C[C@@](O)(C(=O)CO)C[C@@H]3O[C@H]1C[C@H](N)[C@@H](O)[C@H](C)O1 [Epirubicin hydrochloride]	1.02	0.961	1	0.0212 (active)
CCCCNC(=N)NC(=N)N [Buformin]	1.04	1.06	1.02	0.991
CNC(=O)OCc1cccc(COC(=O)NC)n1 [Pyricarbate]	1.03	1.08	1.01	0.999
COc1cc(NS(=O)(=O)c2ccc(N)cc2)ncn1 [Sulfamonomethoxine]	1.02	0.976	0.955	0.974
O=C1CN2Cc3c(ccc(Cl)c3Cl)N=C2N1 [Anagrelide]	1.01	0.996	0.994	0.957
N[C@H](Cc1ccccc1)C(=O)O [D-phenylalanine]	0.996	0.985	0.995	1
C[C@@H](O)[C@H]1C(=O)N2C(C(=O)O)=C(S[C@@H]3CN[C@H](CNS(N)(=O)=O)C3)[C@H](C)[C@H]12 [Doripenem monohydrate]	0.00779 (active)	0.00747 (active)	0.00575 (active)	0.00595 (active)
CCN1CCN(Cc2ccc(Nc3ncc(F)c(-c4cc(F)c5nc(C)n(C(C)C)c5c4)n3)nc2)CC1 [Abemaciclib]	0.994	0.961	1	0.909
N[C@@H](CSCCCO)C(=O)O [Fudosteine]	1	0.987	0.996	1
COc1ccc(C(=O)CC(=O)c2ccc(C(C)(C)C)cc2)cc1 [Avobenzone]	0.939	0.911	0.992	0.976
COc1ccc(C[C@@H]2c3cc(OC)c(OC)cc3CC[N@+]2(C)CCC(=O)OCCCCCOC(=O)CC[N@@+]2(C)CCc3cc(OC)c(OC)cc3[C@H]2Cc2ccc(OC)c(OC)c2)cc1OC [Cisatracurium besylate]	1.06	1.05	1.02	0.994
CC1=C(C(=O)O)N2C(=O)[C@@H](NC(=O)[C@H](N)C3=CCC=CC3)[C@H]2SC1 [Cephradine monohydrate]	1.04	1.05	0.991	1.01
CC(=O)Nc1c(I)c(NC(C)=O)c(I)c(C(=O)O)c1I [Diatrizoic acid dihydrate]	0.922	0.995	0.998	0.995
CC(C(=O)O)c1ccc2c(c1)CC(=O)c1ccccc1S2 (stereo unspecified) [Zaltoprofen]	1.02	1.01	0.998	0.978
O=P(O)(O)C(O)(Cc1cccnc1)P(=O)(O)O [Risedronic acid monohydrate]	0.976	0.999	1.01	1
COCCCOc1cc(C[C@@H](C[C@H](N)[C@@H](O)C[C@H](C(=O)NCC(C)(C)C(N)=O)C(C)C)C(C)C)ccc1OC [Aliskiren hemifumarate]	1	1.05	0.997	1
COc1cc(/C=C/C(=O)N2CCN(CC(=O)N3CCCC3)CC2)cc(OC)c1OC [Cinepazide maleate]	1.04	1.08	1.01	1.01

Structure (SMILES)	growth AUC normalised to DMSO control (P. vulgatus RND KO)	growth AUC normalised to DMSO control (P. vulgatus WT)	growth AUC normalised to DMSO control [1]	growth AUC normalised to DMSO control [2]
COc1cc2c(cc1OC)CC(=O)N(CCCN(C)C[C@H]1Cc3cc(OC)c(OC)cc31)CC2 [Ivabradine hydrochloride]	1	0.997	1.01	0.965
CCCC(CCC)C(=O)O[C@H]1C[C@H]2CC[C@@H](C1)[N+]2(C)C [Anisotropine Methylbromide]	1.09	1.12	0.997	0.994
CC(C)(C)CC(C)(C)c1ccc(O)c(Cc2ccc(Cl)cc2Cl)c1 [Clofoctol]	0.619	0.581	0.995	1.02
CO/N=C(\C(=O)N[C@@H]1C(=O)N2C(C(=O)[O-])=C(C[n+]3cccc4c3CCC4)CS[C@H]12)c1csc(N)n1 [Cefpirome sulfate]	0.0131 (active)	0.00672 (active)	0.00453 (active)	0.00385 (active)
NCCc1c[nH]cn1 [Histamine dihydrochloride]	0.991	0.979	1	0.982
N[C@@H]1CCCCN(c2c(F)cc3c(=O)c(C(=O)O)cn(C4CC4)c3c2Cl)C1 [Besifloxacin hydrochloride]	0.0164 (active)	0.0175 (active)	0.00618 (active)	0.00833 (active)
CCOc1ccc2nc3cc(N)ccc3c(N)c2c1 [Ethacridine lactate]	0.999	0.961	0.991	0.977
COc1cc(C(=O)N2CCOCC2)cc(OC)c1OC [Trimetozine]	1.01	1.01	0.996	0.991
COC(=O)C1=C(C)NC(C)=C(C(=O)OCCN2CCN(C(c3ccccc3)c3ccccc3)CC2)C1c1cccc([N+](=O)[O-])c1 (stereo unspecified) [Manidipine Dihydrochloride]	1.03	1.02	0.999	1.02
COc1cc(C(=O)NC2CCCNC2)cc(OC)c1OC (stereo unspecified) [Troxipide]	1.07	1.1	0.998	0.995
N#Cc1cc(NC(=O)C(=O)O)c(Cl)c(NC(=O)C(=O)O)c1 [Lodoxamide]	1	1.04	1	1.01
CN1CCC(=C2c3ccccc3CCc3cccnc32)CC1 [Azatadine maleate]	0.998	0.987	1	0.993
CCOC(=O)C1=C[C@@H](OC(CC)CC)[C@H](NC(C)=O)[C@@H](N)C1 [Oseltamivir phosphate]	1.08	1.05	0.996	0.984
Nc1ccc(S(=O)(=O)Nc2cnc3ccccc3n2)cc1 [Sulfaquinoxaline sodium salt]	1.01	1.04	0.985	1
CC[C@H]1OC(=O)C[C@@H](O)[C@H](C)[C@@H](O[C@@H]2O[C@H](C)[C@@H](O[C@H]3C[C@@](C)(O)[C@@H](O)[C@H](C)O3)[C@H](N(C)C)[C@H]2O)[C@@H](CC=O)C[C@@H](C)C(=O)/C=C/C(C)=C/[C@@H]1CO[C@@H]1O[C@H](C)[C@@H](O)[C@@H](OC)[C@H]1OC [Tylosin]	0.015 (active)	0.0123 (active)	0.997	0.721
COc1cccc(CCc2ccccc2OCC(CN(C)C)OC(=O)CCC(=O)O)c1 (stereo unspecified) [Sarpogrelate hydrochloride]	1.03	1.05	1	0.988
CCCCOCCOCCOCc1cc2c(cc1CCC)OCO2 [Piperonyl butoxide]	1.08	1.05	1.02	0.872
CCCCOC(=O)c1ccccc1Nc1cccc(C(F)(F)F)c1 [Ufenamate]	1.02	0.978	0.998	0.992
Nc1c2ccccc2nc2ccccc12 [Aminacrine]	1.07	1.02	0.902	0.903
